# Measured values from the supplement of paper PMC8728848.
# Only a selection was taken, and the strongest signals are over-represented in it overall.
# B1: BIp1-His (Cryptococcus neoformans) (protein)
# chain: MFTKIFVALFAATAVLSAPVESAEKRITHTGRATFYSPSVGIGACGWQNTDEELVVALNAPQYALNADHNCGQSVRITNEQNGNQEIAKVVDLCPGCNDGDLDMSPALFGALNNNDFDQGVFPISWNFLPRDDTSSSN
# Legend:
# Assay in all cases: glycan array binding signal (z-score within array); higher = stronger binding
# Details in all cases: glycan notation: IUPAC condensed, linker removed
# [1] = target: GlcNAc(b1-3)Gal(b1-4)GlcNAc(b1-3)Gal(b1-4)GlcNAc(b1-2)Man(a1-3)[GlcNAc(b1-3)Gal(b1-4)GlcNAc(b1-3)Gal(b1-4)GlcNAc(b1-2)Man(a1-6)]Man(b1-4)GlcNAc(b1-4)GlcNAc
# In short: (§1)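 Columns mapping to the same glycan were averaged after glycan names were converted to IUPAC-condensed notation. The data come from 3228 arrays in the Consortium for Functional Glycomics database, limited to those with an available protein sequence. Binding is reported as a within-array Z-score averaged across arrays of one protein sequence and across linkers.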
# [2] = target: GlcNAc(b1-3)Gal(b1-4)GlcNAc(b1-3)Gal(b1-4)GlcNAc(b1-2)[GlcNAc(b1-3)Gal(b1-4)GlcNAc(b1-3)Gal(b1-4)GlcNAc(b1-6)]Man(a1-6)[GlcNAc(b1-3)Gal(b1-4)GlcNAc(b1-3)Gal(b1-4)GlcNAc(b1-2)Man(a1-3)]Man(b1-4)GlcNAc(b1-4)[Fuc(a1-6)]GlcNAc
# In short: as §1
# [3] = target: GlcNAc(b1-3)Gal(b1-4)GlcNAc(b1-3)Gal(b1-4)GlcNAc(b1-3)Gal(b1-4)GlcNAc(b1-2)Man(a1-3)[GlcNAc(b1-3)Gal(b1-4)GlcNAc(b1-3)Gal(b1-4)GlcNAc(b1-3)Gal(b1-4)GlcNAc(b1-2)Man(a1-6)]Man(b1-4)GlcNAc(b1-4)GlcNAc
# In short: as §1
# [4] = target: GlcNAc(b1-3)Gal(b1-4)GlcNAc(b1-3)Gal(b1-4)GlcNAc(b1-3)Gal(b1-4)GlcNAc(b1-2)Man(a1-3)[GlcNAc(b1-3)Gal(b1-4)GlcNAc(b1-3)Gal(b1-4)GlcNAc(b1-3)Gal(b1-4)GlcNAc(b1-2)Man(a1-6)]Man(b1-4)GlcNAc(b1-4)[Fuc(a1-6)]GlcNAc
# In short: as §1
# [5] = target: GlcNAc(b1-3)Gal(b1-4)GlcNAc(b1-3)Gal(b1-4)GlcNAc(b1-3)Gal(b1-4)GlcNAc(b1-3)Gal(b1-4)GlcNAc(b1-2)[GlcNAc(b1-3)Gal(b1-4)GlcNAc(b1-3)Gal(b1-4)GlcNAc(b1-3)Gal(b1-4)GlcNAc(b1-3)Gal(b1-4)GlcNAc(b1-6)]Man(a1-6)[GlcNAc(b1-3)Gal(b1-4)GlcNAc(b1-3)Gal(b1-4)GlcNAc(b1-3)Gal(b1-4)GlcNAc(b1-3)Gal(b1-4)GlcNAc(b1-2)Man(a1-3)]Man(b1-4)GlcNAc(b1-4)[Fuc(a1-6)]GlcNAc
# In short: as §1
# [6] = target: GlcNAc(b1-3)[GlcNAc(b1-6)]GalNAc
# In short: as §1
# [7] = target: Man(a1-2)Man(a1-3)Man
# In short: as §1
# [8] = target: Man(a1-3)[Man(a1-6)]Man
# In short: as §1
# [9] = target: Neu5Ac(a2-3)Gal(b1-3)GalNAc(b1-4)Gal(b1-4)Glc
# In short: as §1
# [10] = target: Neu5Ac(a2-3)Gal(b1-3)GlcNAc
# In short: as §1
# [11] = target: Neu5Ac(a2-3)Gal(b1-3)GlcNAc(b1-3)Gal(b1-4)GlcNAc
# In short: as §1
# [12] = target: Neu5Ac(a2-3)Gal(b1-3)GlcNAc(b1-6)GalNAc
# In short: as §1
# [13] = target: Neu5Ac(a2-3)Gal(b1-3)[Fuc(a1-4)]GlcNAc(b1-3)Gal(b1-3)[Fuc(a1-4)]GlcNAc
# In short: as §1
# [14] = target: Neu5Ac(a2-3)Gal(b1-4)GlcNAc(b1-2)Man(a1-3)[Neu5Ac(a2-6)Gal(b1-4)GlcNAc(b1-2)Man(a1-6)]Man(b1-4)GlcNAc(b1-4)GlcNAc
# In short: as §1
# [15] = target: Neu5Ac(a2-3)Gal(b1-4)GlcNAc(b1-3)Gal(b1-4)GlcNAc(b1-2)Man(a1-3)[Neu5Ac(a2-3)Gal(b1-4)GlcNAc(b1-3)Gal(b1-4)GlcNAc(b1-2)Man(a1-6)]Man(b1-4)GlcNAc(b1-4)GlcNAc
# In short: as §1
# [16] = target: Neu5Ac(a2-3)Gal(b1-4)GlcNAc(b1-3)Gal(b1-4)GlcNAc(b1-3)Gal(b1-4)GlcNAc(b1-2)Man(a1-3)[Neu5Ac(a2-3)Gal(b1-4)GlcNAc(b1-3)Gal(b1-4)GlcNAc(b1-3)Gal(b1-4)GlcNAc(b1-2)Man(a1-6)]GalNAc
# In short: as §1
# [17] = target: Neu5Ac(a2-3)Gal(b1-4)GlcNAc(b1-3)Gal(b1-4)GlcNAc(b1-3)[Neu5Ac(a2-3)Gal(b1-4)GlcNAc(b1-3)Gal(b1-4)GlcNAc(b1-6)]GalNAc
# In short: as §1
# [18] = target: Neu5Ac(a2-3)Gal(b1-4)GlcNAc(b1-6)[Neu5Ac(a2-3)Gal(b1-3)]GalNAc
# In short: as §1
# [19] = target: Neu5Ac(a2-3)Gal(b1-4)[Fuc(a1-3)]GlcNAc(b1-3)GalNAc
# In short: as §1
# [20] = target: Neu5Ac(a2-3)Gal(b1-4)[Fuc(a1-3)]GlcNAc(b1-6)[Gal(b1-3)]GalNAc
# In short: as §1
# [21] = target: Neu5Ac(a2-6)Gal(b1-4)GlcNAc(b1-2)Man(a1-3)Man(b1-4)GlcNAc(b1-4)GlcNAc
# In short: as §1
# [22] = target: Neu5Ac(a2-6)Gal(b1-4)GlcNAc(b1-2)Man(a1-3)[Neu5Ac(a2-6)Gal(b1-4)GlcNAc(b1-2)Man(a1-6)]Man(b1-4)GlcNAc(b1-4)[Fuc(a1-6)]GlcNAc
# In short: as §1
# [23] = target: Neu5Ac(a2-6)Gal(b1-4)GlcNAc(b1-2)[Neu5Ac(a2-6)Gal(b1-4)GlcNAc(b1-4)]Man(a1-3)[GlcNAc(b1-4)][Neu5Ac(a2-6)Gal(b1-4)GlcNAc(b1-2)[Neu5Ac(a2-6)Gal(b1-4)GlcNAc(b1-6)]Man(a1-6)]Man(b1-4)GlcNAc(b1-4)GlcNAc
# In short: as §1
# [24] = target: Neu5Ac(a2-6)Gal(b1-4)GlcNAc(b1-3)Gal(b1-4)[Fuc(a1-3)]GlcNAc(b1-3)Gal(b1-4)[Fuc(a1-3)]GlcNAc
# In short: as §1
# [25] = target: Neu5Ac(a2-8)Neu5Ac(a2-3)Gal(b1-3)GalNAc(b1-4)[Neu5Ac(a2-8)Neu5Ac(a2-3)]Gal(b1-4)Glc
# In short: as §1
# [26] = target: Neu5Ac(b2-6)GalNAc
# In short: as §1
# [27] = target: Neu5Gc(a2-3)Gal(b1-3)[Fuc(a1-4)]GlcNAc
# In short: as §1
binder,measurement,setting,value
B1,glycan array binding signal (z-score),[1],1.87
same,glycan array binding signal (z-score),[2],2.23
same,glycan array binding signal (z-score),[3],2.51
same,glycan array binding signal (z-score),[4],3.44
same,glycan array binding signal (z-score),[5],0.882
same,glycan array binding signal (z-score),[6],-0.522
same,glycan array binding signal (z-score),[7],-0.136
same,glycan array binding signal (z-score),[8],0.728
same,glycan array binding signal (z-score),[9],-0.565
same,glycan array binding signal (z-score),[10],-0.217
same,glycan array binding signal (z-score),[11],0.65
same,glycan array binding signal (z-score),[12],1.86
same,glycan array binding signal (z-score),[13],-0.526
same,glycan array binding signal (z-score),[14],-0.064
same,glycan array binding signal (z-score),[15],-0.11
same,glycan array binding signal (z-score),[16],2.41
same,glycan array binding signal (z-score),[17],-0.12
same,glycan array binding signal (z-score),[18],-1.36
same,glycan array binding signal (z-score),[19],1.32
same,glycan array binding signal (z-score),[20],0.648
same,glycan array binding signal (z-score),[21],0.176
same,glycan array binding signal (z-score),[22],0.617
same,glycan array binding signal (z-score),[23],-0.066
same,glycan array binding signal (z-score),[24],-0.059
same,glycan array binding signal (z-score),[25],1.77
same,glycan array binding signal (z-score),[26],-0.971
same,glycan array binding signal (z-score),[27],-0.455
